Common to all, as to experiment: DAPPL (digital affinity profiling via proximity ligation, sequencing); 10 mM Tris-HCl pH 7.5, 50 mM NaCl, 1 mM DTT, 4% glycerol, room temperature, 30 min; GST-TFs on glutathione beads, 16-mer random dsDNA library, 0.1% formaldehyde crosslink after washing; high values mean tight binding
Settings in all cases: protein: recombinant; tags: N-terminal GST; dsDNA, one strand shown

In one assay the target is T1, ELK4 (Homo sapiens, UniProt P28324-2 1-405).
T1 sequence: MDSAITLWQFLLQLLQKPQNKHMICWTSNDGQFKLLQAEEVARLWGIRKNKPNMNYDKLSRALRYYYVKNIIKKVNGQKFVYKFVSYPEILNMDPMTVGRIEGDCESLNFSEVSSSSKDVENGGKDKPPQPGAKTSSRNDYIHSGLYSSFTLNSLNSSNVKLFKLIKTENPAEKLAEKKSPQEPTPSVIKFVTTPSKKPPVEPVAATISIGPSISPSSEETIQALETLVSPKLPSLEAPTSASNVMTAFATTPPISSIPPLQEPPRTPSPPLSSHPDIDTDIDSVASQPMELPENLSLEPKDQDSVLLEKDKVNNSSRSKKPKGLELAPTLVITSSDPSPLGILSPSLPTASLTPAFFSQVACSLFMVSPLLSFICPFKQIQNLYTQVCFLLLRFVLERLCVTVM
A digest of the protocol:
(§1)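 Binding signal is each hexamer's read frequency for a factor divided by its frequency in the tag-only sample. The factors were GST-fused human transcription factors from yeast, captured on glutathione beads, DNA-barcoded and pooled with that sample. Pools were incubated with 200 nmole of a random double-stranded 16-mer DNA library in Tris/NaCl/DTT/glycerol buffer at room temperature for 30 min, then washed, crosslinked with 0.1% formaldehyde, proximity-ligated with BsaI/T4 ligase (1 h, 37 °C), PCR-amplified and sequenced on an Illumina NextSeq500.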

Another assay deals with T2, ELK1 (Homo sapiens, UniProt P19419 1-428).
T2 sequence: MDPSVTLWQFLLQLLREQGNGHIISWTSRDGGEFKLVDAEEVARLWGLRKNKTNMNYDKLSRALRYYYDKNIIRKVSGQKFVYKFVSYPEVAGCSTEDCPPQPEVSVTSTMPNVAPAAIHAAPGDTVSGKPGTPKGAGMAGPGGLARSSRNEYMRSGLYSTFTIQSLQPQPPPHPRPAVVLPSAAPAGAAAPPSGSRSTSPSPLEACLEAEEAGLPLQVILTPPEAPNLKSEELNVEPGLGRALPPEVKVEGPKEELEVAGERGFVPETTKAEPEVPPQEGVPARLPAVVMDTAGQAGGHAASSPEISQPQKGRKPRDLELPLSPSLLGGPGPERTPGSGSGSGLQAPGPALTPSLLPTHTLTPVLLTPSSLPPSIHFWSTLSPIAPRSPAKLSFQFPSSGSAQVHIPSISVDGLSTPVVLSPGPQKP
The procedure, abridged:
as §1

Another assay has as its target ELF1 (Homo sapiens, UniProt P32519 1-619). The procedure, abridged:
as §1

For the next assay, the target named is T3, FEV (Homo sapiens, UniProt Q99581 1-238).
T3 sequence: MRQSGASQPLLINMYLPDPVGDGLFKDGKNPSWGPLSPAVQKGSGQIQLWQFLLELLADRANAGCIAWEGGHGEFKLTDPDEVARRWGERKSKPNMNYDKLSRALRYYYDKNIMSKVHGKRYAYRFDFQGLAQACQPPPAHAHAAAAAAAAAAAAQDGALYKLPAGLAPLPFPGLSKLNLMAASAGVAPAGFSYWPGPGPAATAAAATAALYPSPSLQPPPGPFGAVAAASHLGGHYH
The procedure, abridged: as §1

For a further assay, the target named is T4, ELF3 (Homo sapiens, UniProt P78545 1-371).
T4 sequence: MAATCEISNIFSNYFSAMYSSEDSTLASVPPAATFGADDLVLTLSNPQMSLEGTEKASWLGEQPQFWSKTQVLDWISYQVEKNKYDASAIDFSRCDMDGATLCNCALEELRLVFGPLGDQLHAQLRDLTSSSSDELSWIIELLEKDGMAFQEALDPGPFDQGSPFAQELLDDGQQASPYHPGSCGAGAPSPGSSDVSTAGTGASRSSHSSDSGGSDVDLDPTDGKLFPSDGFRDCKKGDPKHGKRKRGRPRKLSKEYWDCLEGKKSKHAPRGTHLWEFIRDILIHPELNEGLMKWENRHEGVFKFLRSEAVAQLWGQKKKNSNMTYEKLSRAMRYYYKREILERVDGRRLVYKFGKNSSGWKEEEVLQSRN
A digest of the protocol: as §1

For a further assay, the target named is ETV1 (Homo sapiens, UniProt P50549 1-477). A digest of the protocol: as §1
Another assay addresses SPI1 (Homo sapiens, UniProt P17947 1-270). The procedure, abridged:
as §1

In a further assay the target is SPIB (Homo sapiens, UniProt Q01892 1-262). A digest of the protocol: as §1
The next assay deals with T5, GABPA (Homo sapiens, UniProt Q06546 1-454).
T5 sequence: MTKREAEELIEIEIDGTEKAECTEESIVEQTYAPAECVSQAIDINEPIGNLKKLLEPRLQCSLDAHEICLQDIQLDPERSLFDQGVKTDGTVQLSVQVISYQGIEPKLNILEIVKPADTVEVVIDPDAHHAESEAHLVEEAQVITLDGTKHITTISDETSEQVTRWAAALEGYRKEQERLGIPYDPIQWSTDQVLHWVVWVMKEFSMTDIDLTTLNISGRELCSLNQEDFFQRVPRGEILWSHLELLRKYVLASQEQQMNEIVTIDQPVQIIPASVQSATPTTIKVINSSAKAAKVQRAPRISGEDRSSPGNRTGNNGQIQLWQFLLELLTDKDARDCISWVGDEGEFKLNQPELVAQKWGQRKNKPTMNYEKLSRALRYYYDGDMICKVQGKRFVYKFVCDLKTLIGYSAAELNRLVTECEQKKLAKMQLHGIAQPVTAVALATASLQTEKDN
A digest of the protocol:
as §1

The target of the next assay is T6, ETV3L (Homo sapiens, UniProt Q6ZN32 1-361).
T6 sequence: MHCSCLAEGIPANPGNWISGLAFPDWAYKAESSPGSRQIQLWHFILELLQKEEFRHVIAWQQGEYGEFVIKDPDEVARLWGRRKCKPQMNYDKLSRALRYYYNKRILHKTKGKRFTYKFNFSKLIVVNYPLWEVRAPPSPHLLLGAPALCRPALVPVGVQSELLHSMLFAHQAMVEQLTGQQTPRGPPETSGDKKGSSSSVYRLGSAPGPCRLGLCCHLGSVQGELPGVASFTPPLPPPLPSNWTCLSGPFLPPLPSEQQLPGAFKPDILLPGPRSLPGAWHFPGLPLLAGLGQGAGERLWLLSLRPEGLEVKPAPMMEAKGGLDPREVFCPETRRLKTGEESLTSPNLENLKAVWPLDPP
The procedure, abridged: as §1

A further assay addresses T7, ETV7 (Homo sapiens, UniProt Q9Y603 1-341).
T7 sequence: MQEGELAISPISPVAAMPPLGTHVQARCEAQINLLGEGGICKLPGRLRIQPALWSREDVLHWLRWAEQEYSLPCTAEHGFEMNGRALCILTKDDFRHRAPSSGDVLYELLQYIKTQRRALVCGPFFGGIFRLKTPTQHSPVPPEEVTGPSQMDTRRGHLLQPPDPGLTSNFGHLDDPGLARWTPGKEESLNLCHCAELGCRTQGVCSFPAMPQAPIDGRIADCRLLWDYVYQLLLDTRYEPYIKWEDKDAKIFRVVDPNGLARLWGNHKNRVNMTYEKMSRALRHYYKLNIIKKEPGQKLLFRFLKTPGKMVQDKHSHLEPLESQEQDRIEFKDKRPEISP
A digest of the protocol: as §1

The target of the next assay is T8, EHF (Homo sapiens, UniProt Q9NZC4 1-300).
T8 sequence: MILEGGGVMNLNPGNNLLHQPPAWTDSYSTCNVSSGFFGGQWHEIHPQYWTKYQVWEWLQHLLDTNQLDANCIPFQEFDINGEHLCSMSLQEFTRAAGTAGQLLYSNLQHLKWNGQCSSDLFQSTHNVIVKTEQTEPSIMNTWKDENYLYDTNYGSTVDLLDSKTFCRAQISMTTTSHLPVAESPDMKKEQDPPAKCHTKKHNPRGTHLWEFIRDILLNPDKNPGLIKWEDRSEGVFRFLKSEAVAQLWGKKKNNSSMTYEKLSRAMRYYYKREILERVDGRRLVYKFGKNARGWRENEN
A digest of the protocol:
as §1

A further assay deals with T9, ELK3 (Homo sapiens, UniProt P41970 1-407).
T9 sequence: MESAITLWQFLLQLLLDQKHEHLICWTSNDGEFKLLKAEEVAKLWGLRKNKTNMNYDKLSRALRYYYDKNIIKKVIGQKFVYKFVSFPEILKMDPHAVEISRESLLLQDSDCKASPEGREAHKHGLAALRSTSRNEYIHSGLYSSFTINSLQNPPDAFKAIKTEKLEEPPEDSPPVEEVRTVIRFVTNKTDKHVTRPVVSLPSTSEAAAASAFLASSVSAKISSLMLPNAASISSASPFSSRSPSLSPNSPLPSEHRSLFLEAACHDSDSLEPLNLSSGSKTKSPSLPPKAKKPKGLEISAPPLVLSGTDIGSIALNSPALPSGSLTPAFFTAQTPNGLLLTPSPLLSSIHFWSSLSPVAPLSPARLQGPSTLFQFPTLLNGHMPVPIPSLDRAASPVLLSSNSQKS
The procedure, abridged:
as §1

The target of another assay is T10, ETS2 (Homo sapiens, UniProt P15036 1-469).
T10 sequence: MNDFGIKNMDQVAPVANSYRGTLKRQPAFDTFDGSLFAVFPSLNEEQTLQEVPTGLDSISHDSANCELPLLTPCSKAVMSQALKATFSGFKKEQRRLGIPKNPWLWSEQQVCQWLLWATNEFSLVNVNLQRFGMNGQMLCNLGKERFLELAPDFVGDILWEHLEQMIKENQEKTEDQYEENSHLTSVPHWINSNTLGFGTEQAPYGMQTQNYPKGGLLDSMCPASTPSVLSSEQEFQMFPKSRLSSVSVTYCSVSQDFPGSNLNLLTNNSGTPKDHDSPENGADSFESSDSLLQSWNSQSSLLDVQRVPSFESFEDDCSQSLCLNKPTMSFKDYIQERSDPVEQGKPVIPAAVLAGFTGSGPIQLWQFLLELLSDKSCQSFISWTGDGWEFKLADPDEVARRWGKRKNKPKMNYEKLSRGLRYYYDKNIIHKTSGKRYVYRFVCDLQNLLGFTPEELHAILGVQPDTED
The procedure, abridged:
as §1

The target of the next assay is T11, SPDEF (Homo sapiens, UniProt O95238 1-335).
T11 sequence: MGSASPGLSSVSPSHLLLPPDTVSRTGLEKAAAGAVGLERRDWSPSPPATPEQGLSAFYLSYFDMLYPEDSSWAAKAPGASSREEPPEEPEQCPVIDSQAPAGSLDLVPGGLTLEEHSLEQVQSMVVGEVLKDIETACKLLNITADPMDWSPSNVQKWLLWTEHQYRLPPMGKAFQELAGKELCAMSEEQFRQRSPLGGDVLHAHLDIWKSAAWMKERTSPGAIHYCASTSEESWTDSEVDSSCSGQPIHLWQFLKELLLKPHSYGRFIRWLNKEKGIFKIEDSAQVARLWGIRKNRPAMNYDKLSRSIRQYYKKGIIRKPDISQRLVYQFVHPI
The procedure, abridged:
as §1

Sequence of SPIB (Q01892 whole entry): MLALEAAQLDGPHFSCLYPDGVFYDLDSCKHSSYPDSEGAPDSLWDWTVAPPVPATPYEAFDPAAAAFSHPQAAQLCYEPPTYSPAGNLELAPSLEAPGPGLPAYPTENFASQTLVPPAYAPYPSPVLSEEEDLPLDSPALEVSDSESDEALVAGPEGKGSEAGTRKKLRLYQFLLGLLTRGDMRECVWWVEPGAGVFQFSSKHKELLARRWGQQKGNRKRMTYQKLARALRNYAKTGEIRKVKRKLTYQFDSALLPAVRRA
Sequence of ELF1 (P32519 whole entry): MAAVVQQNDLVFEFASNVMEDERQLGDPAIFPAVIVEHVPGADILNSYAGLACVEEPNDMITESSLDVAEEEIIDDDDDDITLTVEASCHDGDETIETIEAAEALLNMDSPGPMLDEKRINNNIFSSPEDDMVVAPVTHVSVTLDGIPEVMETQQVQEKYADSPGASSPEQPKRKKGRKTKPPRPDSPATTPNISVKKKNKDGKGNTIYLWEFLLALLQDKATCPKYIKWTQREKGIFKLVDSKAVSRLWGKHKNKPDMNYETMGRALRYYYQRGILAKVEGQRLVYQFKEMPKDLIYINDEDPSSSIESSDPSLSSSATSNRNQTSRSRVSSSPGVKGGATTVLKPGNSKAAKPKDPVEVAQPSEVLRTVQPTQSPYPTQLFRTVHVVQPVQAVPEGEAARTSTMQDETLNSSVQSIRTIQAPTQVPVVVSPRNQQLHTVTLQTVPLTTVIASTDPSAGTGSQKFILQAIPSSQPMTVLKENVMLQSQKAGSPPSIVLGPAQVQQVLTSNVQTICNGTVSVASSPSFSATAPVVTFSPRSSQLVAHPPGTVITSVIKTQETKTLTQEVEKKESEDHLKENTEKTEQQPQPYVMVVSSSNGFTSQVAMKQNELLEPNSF
Sequence of ETV1 (P50549 whole entry): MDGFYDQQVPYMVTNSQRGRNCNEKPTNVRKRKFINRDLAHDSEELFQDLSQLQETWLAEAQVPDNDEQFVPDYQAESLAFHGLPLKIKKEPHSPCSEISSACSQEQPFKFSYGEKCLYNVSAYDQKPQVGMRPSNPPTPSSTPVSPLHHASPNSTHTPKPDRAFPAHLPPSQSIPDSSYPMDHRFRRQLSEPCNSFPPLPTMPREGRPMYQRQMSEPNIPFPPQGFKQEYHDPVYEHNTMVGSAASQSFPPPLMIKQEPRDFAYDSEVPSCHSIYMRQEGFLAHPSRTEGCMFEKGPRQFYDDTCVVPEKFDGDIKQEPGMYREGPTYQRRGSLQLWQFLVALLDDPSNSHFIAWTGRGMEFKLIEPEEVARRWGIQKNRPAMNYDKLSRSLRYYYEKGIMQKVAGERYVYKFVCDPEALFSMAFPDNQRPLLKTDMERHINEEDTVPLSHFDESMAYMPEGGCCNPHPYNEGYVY

GTTGAA: in the assay with ELK4, the binding signal is 1.01 fold enrichment (6-mer frequency, TF over GST control).

As to GCCACA, the binding signal with ELK1 was 1.02 fold enrichment (6-mer frequency, TF over GST control); with ELF1 it was 1.01 fold enrichment (6-mer frequency, TF over GST control); in the assay with FEV, 1.06 fold enrichment (6-mer frequency, TF over GST control); with ELF3 it was 1.07 fold enrichment (6-mer frequency, TF over GST control); with ETV1, 1.08 fold enrichment (6-mer frequency, TF over GST control).

Regarding GTGGTA, the binding signal in the assay with SPI1 is 1.02 fold enrichment (6-mer frequency, TF over GST control); with SPIB, 1 fold enrichment (6-mer frequency, TF over GST control); in the assay with ELK4, 1.02 fold enrichment (6-mer frequency, TF over GST control).

In the case of AGATGT, the binding signal was 1 fold enrichment (6-mer frequency, TF over GST control) with ELK1; 1.01 fold enrichment (6-mer frequency, TF over GST control) in the assay with GABPA; 1.04 fold enrichment (6-mer frequency, TF over GST control) with ELF3; 1 fold enrichment (6-mer frequency, TF over GST control) with ETV3L; 1.04 fold enrichment (6-mer frequency, TF over GST control) with ETV7.

Regarding CCACCA, the binding signal in the assay with ELK1 is 1.04 fold enrichment (6-mer frequency, TF over GST control); with ELF1, 1.12 fold enrichment (6-mer frequency, TF over GST control); with EHF, 1.04 fold enrichment (6-mer frequency, TF over GST control); with SPIB, 1.08 fold enrichment (6-mer frequency, TF over GST control); with ELK3, 1.03 fold enrichment (6-mer frequency, TF over GST control); with FEV, 1.04 fold enrichment (6-mer frequency, TF over GST control). Moreover, the binding signal with ELK4 was 1.14 fold enrichment (6-mer frequency, TF over GST control); with ETV1, 1.02 fold enrichment (6-mer frequency, TF over GST control); with ETV3L it was 1.04 fold enrichment (6-mer frequency, TF over GST control); with ETS2 it was 1.05 fold enrichment (6-mer frequency, TF over GST control); with SPDEF, 1.01 fold enrichment (6-mer frequency, TF over GST control).

The values above are taken from publication PMC7862700, “An all-to-all approach to the identification of sequence-specific readers for epigenetic DNA modifications on cytosine”.
